Reference: PubChem BioAssay (NCI)
The panel holds about 83,000 compounds, 20% with a hit somewhere; the sample as a whole holds those more often.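 Growth was measured after 48 h exposure to one concentration of compound in 96-well plates. Values under 10 count as active.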 A number with no mark means an inactive call. Calls of active or inactive are those of the source.

What follows are compounds tested on T-47D breast (assay: NCI-60 one-dose screen, 48 h (100 = growth as untreated, 0 = no growth, -100 = all killed)). Details: 1 µM.
Procedure: Growth inhibition of the T-47D human tumor cell line is measured as a screen for anti-cancer activity. Cells are grown in 96 well plates and exposed to the test compound for 48 hours. Compounds are tested at a single concentration, which is 10^-5 M for most compounds. The reported endpoint is percent growth (GI% or GIPRCNT), where numbers from 0 - 100% represent growth inhibition, and numbers from -100% - 0 represent cell death. For example, a value of 40 represents 60% growth inhibition. A value of 0 means no net growth occurred over the course of the experiment. A value of -40 indicates 40% of cells at the beginning of the experiment died by the end of the experiment. A value of -100 means all cells are dead at the end of the experiment.
NCI-60 Human Tumor Cell Lines Screen was performed using the standard one-dose NCI protocol, which is described in more detail at https://dtp.cancer.gov/discovery_development/nci-60/default.htm.
Compounds with GIPRCNT values below 10 were considered active. Activity score was based on GIPRCNT using the following formula: […]
Score is 0 for GIPRCNT values of 100 or above, 50 for GIPRCNT values of 0, and 100 for GIPRCNT values of -100.
`CC/C(=C(/c1ccc(O)cc1)c1ccc(OCCN(C)C(=O)COCCOCCNC(=O)c2ccc3c(c2)CN([C@@H]2CCC(=O)NC2=O)C3=O)cc1)c1ccccc1` gave a growth of 28.6%.

Same assay, conditions: 10 µM
With `CC/C(=C(/c1ccc(O)cc1)c1ccc(OCCN(C)C(=O)COCCOCCNC(=O)c2ccc3c(c2)CN([C@@H]2CCC(=O)NC2=O)C3=O)cc1)c1ccccc1` the growth was 33.4%.

Same assay, conditions: 10 µM unless noted
`CCCN(CCC)S(=O)(=O)c1ccc(C(=O)O)cc1.CCCN(CCC)S(=O)(=O)c1ccc(C(=O)O)cc1.[Cl][Pt+2][Cl].[NH2-].[NH2-]` showed a growth of 26.3%.
In the case of `O=C(N/N=C/c1ccc(Cl)o1)c1[nH]c2ccc(Br)cc2c1-c1ccccc1`, the growth is reported as 29.8%.
In the case of `CC(C)CN1C(=O)/C(=C\C(=O)c2cc3ccccc3oc2=O)c2ccccc21`, the growth is reported as 44.7%.
In the case of `NS(=O)(=O)c1cccc(Nc2nc(SCC(=O)c3ccc(F)cc3)nc3ccccc23)c1`, the growth is reported as -7.28% (active).
With `C=CC(=O)Nc1ccc(C(=O)/C=C/c2ccc(N(C)C)cc2)c(O)c1` the growth was 9.74% (active).
`COc1ccc(NC(=O)Cn2c(/C=C/c3ccc([N+](=O)[O-])cc3)nc3ccccc3c2=O)cc1` showed a growth of 56.1%.
`CC1=C(C(=O)Nc2ccccc2)C(c2cccc(Cl)c2Cl)n2c(nc3ccccc32)N1` (stereo not given) gave a growth of 67.4%.
For `O=C1NC(=NC23CC4CC(CC(C4)C2)C3)N/C1=C\c1ccc2ncccc2c1`, the growth was 22.5%.
`COc1cc(CNC(=O)C[C@H](C)CCC=C(C)C)ccc1OCc1cn(-c2cccc(C(F)(F)F)c2)nn1` gave a growth of 32.4%.
`O=C(CSc1nc2ccccc2c(=O)[nH]1)Nc1ccccc1C(=O)O` showed a growth of 93.9%.
`Nc1nn2c(-c3cc4ccccc4oc3=O)ccnc2c1N=Nc1ccccc1` gave a growth of 85.9%.
Work on `C=CC[n+]1cccc2c3ccccc3ccc21` yielded a growth of 27%.
`COc1ccc2c(c1)C(Sc1ccc(Cl)cc1)c1c(nc(N)c(C#N)c1N)O2` (stereo not given) showed a growth of 55%.
`Cc1ccc2nc(COc3ccc(C(=O)NNC(=O)Nc4ccc(Cl)c(C(F)(F)F)c4)cc3)[nH]c2c1` was tested, and the growth was -24.8% (active).
With `CS(=O)(=O)Nc1cc(-c2ccc3ncnc(Nc4ccc(OCc5cccnc5)c(Cl)c4)c3c2)cnc1Cl` the growth was -39% (active).
Compound `CC(C)(C)OC(=O)N1CCC2(CC1)Oc1ccccc1[C@H]1CC(c3ccc(Br)cc3)=NN12` has a growth of 37.1%.
`Cn1cc(-c2cc3nc(-c4cn(C)c5ncccc45)cc(N)n3n2)c2cc(F)ccc21` showed a growth of 37.8%.
Compound `Fc1ccc(Nc2nnc(-c3c[nH]c4ccccc34)o2)cc1` has a growth of 47.2%.
With `CN(C)c1ccc(/C=C/c2n(Cc3ccc4ccccc4c3)c3ccccc3[n+]2Cc2ccc3ccccc3c2)cc1` the growth was -55.3% (active).
Work on `Cc1[nH]nc2ccc3nc(-c4cnn(CCO)c4)c4c(c3c12)CCCC4` yielded a growth of 34.5%.
`NS(=O)(=O)c1ccc(N2N=C(c3ccc(NC(=O)Nc4ccccc4)cc3)CC2c2ccc(Br)cc2)cc1` (stereo not given) was tested, and the growth was -73.8% (active).
For `Cc1ccc(C(=O)Nc2ccc(-n3ccnc3)c(C(F)(F)F)c2)cc1C#Cc1cnc2cccnn12`, the growth was -13.3% (active).
With `NS(=O)(=O)c1ccc(Nc2nc(N/N=C/c3cc(Br)c(O)c(Br)c3)nc(Nc3ccccc3)n2)cc1` the growth was 25.5%.
Work on `CC(=O)c1c2c(c3ccc4c5ccccc5ccc4n13)C(=O)c1ccccc1C2=O` yielded a growth of 92.5%.
For `Nc1nc(-c2ccccc2)c(N=Nc2ccc(Cl)cc2Cl)s1`, the growth was 25.4%.
For `CCCCCCCCCCCCCCCCCC(=O)Nc1ccc(OC)cc1`, the growth was 108%.
In the case of `NCCCCn1c(SCCc2c[nH]c3ccccc23)nnc1-c1ccc2ccccc2n1`, the growth is reported as -63.4% (active).
In the case of `Cc1cn(-c2cc(NC(=O)c3ccc(C)c(-n4cc(-c5cnc6cccnn56)nn4)c3)cc(C(F)(F)F)c2)cn1`, the growth is reported as 94.6%.
`COc1ccc2[nH]c(O)c(N=NC(=O)c3ccc4nc(-c5ccc(Cl)cc5)[nH]c4c3)c2c1` was tested, and the growth was 13.5%.
In the case of `COc1ccc(NC2=C(I)C(=O)C(C)=C(C)C2=O)cc1`, the growth is reported as -21.1% (active).
Work on `O=C(N/N=C/c1c[nH]c2ccccc12)Nc1ccccc1Cl` yielded a growth of 44.9%.
`S=C(NCCc1ccccc1)Nc1ccc(OCc2nc3ccc(Cl)cc3[nH]2)cc1` was tested, and the growth was 34.9%.
In the case of `O=C(COc1ccc(/C=C2/C(=O)Nc3ccc(Cl)cc32)cc1)Nc1ccc(Br)cc1`, the growth is reported as -22% (active).
Work on `NS(=O)(=O)c1ccc(Nc2nc(SCC(=O)c3ccc(F)cc3)nc3ccccc23)cc1` yielded a growth of 19.5%.
`CC1=C(C(=O)Nc2ccccc2)C(c2ccc3ccccc3c2)n2c(nc3ccccc32)N1` (stereo not given) showed a growth of 91.8%.
With `CN(C)CCCNC(=S)Nc1ccc(/C=C/c2ccc(Cl)cc2)cc1` the growth was -48.7% (active).
`O=c1[nH]c2ccccc2cc1CSc1ccccc1Nc1nccc(-c2ccc3c(c2)OCO3)n1` was tested, and the growth was 83.6%.
For `COc1ccc2c(c1)C(Sc1ccc(Br)cc1)c1c(nc(N)c(C#N)c1N)O2` (stereo not given), the growth was 80.3%.
